Assay results reported in PubChem BioAssay (NCATS).
Unmarked numbers belong to inactive results. Activity calls are given as the source filed them. The call rests on the fitted dose curve; in most records, active means well fitted activation curve with a large enough effect; inconclusive means small, poorly fitted or top-dose-only effect; inactive means no such curve, though single readings can be large or run the other way. Numbered stars: 1 amine (or outer) side, 2 acyl side, 3 side chain; on linkers, the order of the positions; unused ones are H or OH. Bridge positions count the residues as written; N and C are the ends. Square brackets hold non-standard residues; d marks the D form. Peptide text beside a SMILES is read from it. I, II: the chains in the order shown. Actinocin(9to1) = Cc1c2oc3c(C)ccc(C(=O)[*:1])c3nc-2c(C(=O)[*:2])c(N)c1=O; NMeV = CN[C@H](C(=O)O)C(C)C; Sar = CNCC(=O)O

These compounds were tested against Cytochrome P450 3A4 (Homo sapiens) (UniProt P08684) (assay: qHTS Assay for Activators of Cytochrome P450 3A4 (AID 885; further: nearly all actives have a fitted effect of over 65% in size)). Conditions: recombinant CYP3A4, Luciferin-PPXE luminescence, 60 min; series mostly up to 57.1 µM; activity change, positive = activation: at the top concentration.
Protocol: NIH Molecular Libraries Screening Centers Network [MLSCN]
NIH Chemical Genomics Center [NCGC]
The P450 gene superfamily is involved in the metabolism and clearance of xenobiotics. This assay used human CYP3A4 to measure the dealkylation of luciferin-6' phenylpiperazinylyl (Luciferin-PPXE; […]) to luciferin. The luciferin is then measured by luminescence after the addition of a luciferase detection reagent. Luciferin-PPXE concentration in the assay was equal to its KM for CYP3A4. Inhibitors and some substrates limit the production of luciferin, and decrease measured luminescence; activators increase the production of luciferin and luminescence.
NCGC Assay Protocol Summary:
Two uL of enzyme and substrate mix (final concentrations: 20nM CYP3A4, 25uM Luciferin-PPXE, 200mM KPO4) were dispensed into a white, solid bottom 1536-well microtiter plate. 23nL of compound was transferred by a pin tool. The plate was incubated at RT for 10 min. Two uL of an NADPH regeneration solution (Promega supplied reagent) was dispensed and the reaction was allowed to continue for 60 min at RT. Then the reaction was stopped by reconstituted luciferin detection buffer. After another 20 min of incubation the plate was read on the ViewLux (Perkin Elmer) at 60 sec exposure and 2x2 binning. This protocol was carried out with Promega-Glo reagents and further information can be found at http://www.promega.com/tbs/tb325/tb325.pdf. Data were normalized to the to AC100 inhibition (57 uM ketoconazole).
Keywords: P450, CYP2D6, Luciferase, MLSMR, MLSCN, NIH Roadmap, qHTS, NCGC
Potency means the concentration at half of the fitted maximal effect.

Cytochrome P450 3A4 (Homo sapiens), sequence (P08684 whole entry, looked up): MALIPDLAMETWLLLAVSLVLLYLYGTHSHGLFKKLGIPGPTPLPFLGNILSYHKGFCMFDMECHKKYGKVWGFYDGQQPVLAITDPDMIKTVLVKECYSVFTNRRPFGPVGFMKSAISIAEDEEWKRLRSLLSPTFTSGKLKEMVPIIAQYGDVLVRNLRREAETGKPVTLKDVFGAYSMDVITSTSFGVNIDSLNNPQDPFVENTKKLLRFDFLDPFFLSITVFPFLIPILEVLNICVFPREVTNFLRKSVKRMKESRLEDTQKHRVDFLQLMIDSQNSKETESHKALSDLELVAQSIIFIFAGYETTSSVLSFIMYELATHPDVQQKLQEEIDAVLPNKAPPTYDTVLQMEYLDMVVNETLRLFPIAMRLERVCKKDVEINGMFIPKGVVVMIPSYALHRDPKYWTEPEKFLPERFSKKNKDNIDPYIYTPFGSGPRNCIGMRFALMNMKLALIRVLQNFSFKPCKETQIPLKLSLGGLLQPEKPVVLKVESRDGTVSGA

Question: How did the Potency turn out when `O=C(CCCN1CCC(O)(c2ccc(Br)cc2)CC1)c1ccc(F)cc1` was run?
Answer: 10 µM (active)

Question: How did the “activity change, positive = activation” value turn out when `O=C1c2ccccc2C(=O)C1c1ccccc1` was run?
Answer: -43.5%

Question: How did the “activity change, positive = activation” value turn out when `N[C@@H](Cc1cnc[nH]1)C(=O)O` was run?
Answer: -38.8%

Question: Which “activity change, positive = activation” value does the source give for `COc1cc(NS(C)(=O)=O)ccc1Nc1c2ccccc2nc2ccccc12` here?
Answer: -37.6%

Question: `Cc1c2oc3c(C)ccc(C(=O)N[C@@H]4C(=O)N[C@H](C(C)C)C(=O)N5CCC[C@H]5C(=O)N(C)CC(=O)N(C)[C@@H](C(C)C)C(=O)O[C@@H]4C)c3nc-2c(C(=O)N[C@@H]2C(=O)N[C@H](C(C)C)C(=O)N3CCC[C@H]3C(=O)N(C)CC(=O)N(C)[C@@H](C(C)C)C(=O)O[C@@H]2C)c(N)c1=O` (I: T[dV]P[Sar][NMeV] / II: T[dV]P[Sar][NMeV]; ester I:1-I:C, II:1-II:C; linker I:N-II:N via Actinocin(9to1)) was tested. Which “activity change, positive = activation” value did it give?
Answer: -32.4%

Question: `CCCCc1nc(Cl)c(CO)n1Cc1ccc(-c2ccccc2-c2nn[nH]n2)cc1` was tested. Which “activity change, positive = activation” value did it give?
Answer: -76.8%

Question: Which Potency does the source give for `CNCCC=C1c2ccccc2CCc2ccccc21` here?
Answer: inactive

Question: With `Oc1cc(O)c2c(c1)O[C@H](c1ccc(O)c(O)c1)[C@H](O)C2` as the compound, how does the “activity change, positive = activation” value read?
Answer: -54.4%

Question: With `O=C(COc1ccc(Cl)cc1)N1CCN(Cc2ccc3c(c2)OCO3)CC1` as the compound, how does the “activity change, positive = activation” value read?
Answer: -70.6% [at 25.6 µM]

Question: `O=C1OC(c2ccc(O)cc2)(c2ccc(O)cc2)c2ccccc21` was tested. Which “activity change, positive = activation” value did it give?
Answer: -87.5%

Question: For `CN(C(=O)CN(CCO)CC(=O)N(C)C(C)(C)Cc1ccccc1)C(C)(C)Cc1ccccc1`, which “activity change, positive = activation” value is on record?
Answer: -58.5% [at 25.6 µM]

Question: Which “activity change, positive = activation” value does the source give for `Oc1ccc(O)cc1` here?
Answer: -22.6%

Question: Which “activity change, positive = activation” value does the source give for `CCOc1ccc(Cc2nccc3cc(OCC)c(OCC)cc23)cc1OCC` here?
Answer: -108%

Question: With `COc1cccc2c1C(=O)c1c(O)c3c(c(O)c1C2=O)C[C@@](O)(C(=O)CO)C[C@@H]3O[C@H]1C[C@H](N)[C@H](O)[C@H](C)O1` as the compound, how does the “activity change, positive = activation” value read?
Answer: -65.3%

Question: How did the Potency turn out when `CC(=O)Oc1ccc(C(c2ccc(OC(C)=O)cc2)c2ccccn2)cc1` was run?
Answer: inactive

Question: How did the Potency turn out when `COc1c(C)c2c(c(O)c1C/C=C(\C)CCC(=O)O)C(=O)OC2` was run?
Answer: inactive

Question: For `NC(=NCCCCCCN=C(N)/N=C(\N)Nc1ccc(Cl)cc1)/N=C(\N)Nc1ccc(Cl)cc1`, which “activity change, positive = activation” value is on record?
Answer: -61.3%

Question: `O=C(OCC(O)CO)c1ccccc1Nc1ccnc2cc(Cl)ccc12` (stereo unspecified) was tested. Which “activity change, positive = activation” value did it give?
Answer: -115%

Question: `CC(Cc1cccc(C(F)(F)F)c1)NCCOC(=O)c1ccccc1` (stereo unspecified) was tested. Which “activity change, positive = activation” value did it give?
Answer: -107%

Question: Which “activity change, positive = activation” value does the source give for `COc1cccc2c1C(=O)c1c(O)c3c(c(O)c1C2=O)C[C@@](O)(C(C)=O)C[C@@H]3O[C@H]1C[C@H](N)[C@H](O)[C@H](C)O1` here?
Answer: -45.9%

Question: Which “activity change, positive = activation” value does the source give for `CNCC[C@@H](Oc1ccccc1C)c1ccccc1` here?
Answer: -38.9%

Question: With `CN(C)CC/C=C1\c2ccccc2Sc2ccc(Cl)cc21` as the compound, how does the Potency read?
Answer: inactive

Question: `CCCC1O[C@@H]2C[C@H]3[C@@H]4CCC5=CC(=O)C=C[C@]5(C)[C@H]4[C@@H](O)C[C@]3(C)[C@]2(C(=O)CO)O1` (stereo partly specified) was tested. Which “activity change, positive = activation” value did it give?
Answer: -87.6%

Question: How did the “activity change, positive = activation” value turn out when `CCCCOc1ccc(C(=O)CCN2CCCCC2)cc1` was run?
Answer: -34.8%

Question: With `O=C(O)c1cc2cc(Cc3cccnc3)ccc2o1` as the compound, how does the “activity change, positive = activation” value read?
Answer: -44.3%

Question: How did the “activity change, positive = activation” value turn out when `CC(C)(C(=O)c1cccnc1)c1cccnc1` was run?
Answer: -80.3% [at 25.6 µM]

Question: With `O=C1CCC(c2ccc(-n3ccnc3)cc2)=NN1` as the compound, how does the “activity change, positive = activation” value read?
Answer: -94.3%

Question: Which “activity change, positive = activation” value does the source give for `COc1c2occc2c(OC)c2c(=O)cc(C)oc12` here?
Answer: -82.5%

Question: Which “activity change, positive = activation” value does the source give for `CC(=O)O[C@]1(C(C)=O)CC[C@H]2[C@@H]3C[C@H](C)C4=CC(=O)CC[C@]4(C)[C@H]3CC[C@@]21C` here?
Answer: -62.9%

Question: With `COc1ccc(CCN2CCC(Nc3nc4ccccc4n3Cc3ccc(F)cc3)CC2)cc1` as the compound, how does the “activity change, positive = activation” value read?
Answer: -50.2%

Question: Which “activity change, positive = activation” value does the source give for `Oc1c(Cl)cc(Cl)cc1Sc1cc(Cl)cc(Cl)c1O` here?
Answer: -66%
